In PMC11006913:
Changes are numbered by the printed parent chain.

Columns and labels:
Experiment in all cases: PBM; 200 nM protein, PBS
Conditions in all cases: dsDNA, one strand shown
VENTX [1] = molecular target: T1, VENTX (Homo sapiens, UniProt O95231 78-163, R121Q)
T1 sequence: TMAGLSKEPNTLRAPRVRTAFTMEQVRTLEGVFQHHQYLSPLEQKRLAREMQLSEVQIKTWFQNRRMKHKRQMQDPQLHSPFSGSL

VENTX [2] = molecular target: T2, VENTX (Homo sapiens, UniProt O95231 78-163)
T2 sequence: T1 sequence with Q44R

VENTX [3] = molecular target: T3, VENTX (Homo sapiens, UniProt O95231 78-163, Y115F)
T3 sequence: T1 sequence with Y38F, Q44R

HOXA2 [4] = molecular target: HOXA2 (Homo sapiens, UniProt O43364 129-215, R185T)
HOXA2 [5] = molecular target: HOXA2 (Homo sapiens, UniProt O43364 129-215, R185K)
HOXA2 [6] = molecular target: HOXA2 (Homo sapiens, UniProt O43364 129-215, Y150S)
HOXA2 [7] = molecular target: HOXA2 (Homo sapiens, UniProt O43364 129-215)
MSX2 [8] = molecular target: MSX2 (Homo sapiens, UniProt P35548 130-214, R199I)
MSX2 [9] = molecular target: MSX2 (Homo sapiens, UniProt P35548 130-214)
MSX2 [10] = molecular target: MSX2 (Homo sapiens, UniProt P35548 130-214, F161Y)
VAX1 [11] = molecular target: VAX1 (Homo sapiens, UniProt Q5SQQ9 86-172)
VAX1 [12] = molecular target: VAX1 (Homo sapiens, UniProt Q5SQQ9 86-172, T142I)
VAX1 [13] = molecular target: VAX1 (Homo sapiens, UniProt Q5SQQ9 86-172, K157R)
ALX3 [14] = molecular target: ALX3 (Homo sapiens, UniProt O95076 139-225, N203Q)
ALX3 [15] = molecular target: ALX3 (Homo sapiens, UniProt O95076 139-225)
ALX3 [16] = molecular target: ALX3 (Homo sapiens, UniProt O95076 139-225, L168Q)
ALX3 [17] = molecular target: ALX3 (Homo sapiens, UniProt O95076 139-225, L168V)
ALX3 [18] = molecular target: ALX3 (Homo sapiens, UniProt O95076 139-225, N203S)
HOXD13 [19] = molecular target: HOXD13 (Homo sapiens, UniProt P35453 263-343, T313R)
HOXD13 [20] = molecular target: HOXD13 (Homo sapiens, UniProt P35453 263-343)
HOXD13 [21] = molecular target: HOXD13 (Homo sapiens, UniProt P35453 263-343, T313A)
HOXA4 = HOXA4 (Homo sapiens, UniProt Q00056 201-287, R217L)
ALX1 [22] = molecular target: ALX1 (Homo sapiens, UniProt Q15699 118-204, L144V)
ALX1 [23] = molecular target: ALX1 (Homo sapiens, UniProt Q15699 118-204, L144R)
ALX1 [24] = molecular target: ALX1 (Homo sapiens, UniProt Q15699 118-204)
Chain of ALX1 (Homo sapiens, UniProt Q15699 118-204) (Q15699 118-204): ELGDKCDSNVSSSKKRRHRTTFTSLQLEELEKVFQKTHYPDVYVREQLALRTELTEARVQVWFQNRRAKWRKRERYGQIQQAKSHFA

Chain of HOXA2 (Homo sapiens, UniProt O43364 129-215, R185T) (O43364 129-215 R185T): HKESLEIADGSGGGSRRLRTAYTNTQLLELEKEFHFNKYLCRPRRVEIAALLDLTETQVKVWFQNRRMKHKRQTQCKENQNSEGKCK
Chain of HOXA2 (Homo sapiens, UniProt O43364 129-215, Y150S) (O43364 129-215 Y150S): as the sequence (O43364 129-215 R185T) above, with Y22S, T57R counted along it
Chain of HOXA2 (Homo sapiens, UniProt O43364 129-215, R185K) (O43364 129-215 R185K): as the sequence (O43364 129-215 R185T) above, with T57K counted along it
Chain of ALX3 (Homo sapiens, UniProt O95076 139-225, L168Q) (O95076 139-225 L168Q): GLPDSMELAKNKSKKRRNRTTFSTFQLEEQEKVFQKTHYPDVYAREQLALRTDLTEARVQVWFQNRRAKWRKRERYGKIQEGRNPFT
Chain of ALX3 (Homo sapiens, UniProt O95076 139-225, N203Q) (O95076 139-225 N203Q): as the sequence (O95076 139-225 L168Q) above, with Q30L, N65Q counted along it
Chain of HOXA2 (Homo sapiens, UniProt O43364 129-215) (O43364 129-215): as the sequence (O43364 129-215 R185T) above, with T57R counted along it
Chain of ALX3 (Homo sapiens, UniProt O95076 139-225) (O95076 139-225): as the sequence (O95076 139-225 L168Q) above, with Q30L counted along it
Chain of ALX3 (Homo sapiens, UniProt O95076 139-225, L168V) (O95076 139-225 L168V): as the sequence (O95076 139-225 L168Q) above, with Q30V counted along it
Chain of ALX3 (Homo sapiens, UniProt O95076 139-225, N203S) (O95076 139-225 N203S): as the sequence (O95076 139-225 L168Q) above, with Q30L, N65S counted along it
Chain of ALX1 (Homo sapiens, UniProt Q15699 118-204, L144V) (Q15699 118-204 L144V): as the sequence (Q15699 118-204) above, with L27V counted along it
Chain of VAX1 (Homo sapiens, UniProt Q5SQQ9 86-172) (Q5SQQ9 86-172): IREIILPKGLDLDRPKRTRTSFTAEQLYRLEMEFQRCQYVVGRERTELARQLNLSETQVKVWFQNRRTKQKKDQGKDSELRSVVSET
Chain of VAX1 (Homo sapiens, UniProt Q5SQQ9 86-172, T142I) (Q5SQQ9 86-172 T142I): as the sequence (Q5SQQ9 86-172) above, with T57I counted along it
Chain of ALX1 (Homo sapiens, UniProt Q15699 118-204, L144R) (Q15699 118-204 L144R): as the sequence (Q15699 118-204) above, with L27R counted along it
Chain of VAX1 (Homo sapiens, UniProt Q5SQQ9 86-172, K157R) (Q5SQQ9 86-172 K157R): as the sequence (Q5SQQ9 86-172) above, with K72R counted along it
Chain of HOXA4 (Q00056 201-287 R217L): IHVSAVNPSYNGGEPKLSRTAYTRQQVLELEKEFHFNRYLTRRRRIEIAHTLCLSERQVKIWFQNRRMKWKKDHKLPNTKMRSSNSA
Chain of MSX2 (Homo sapiens, UniProt P35548 130-214, R199I) (P35548 130-214 R199I): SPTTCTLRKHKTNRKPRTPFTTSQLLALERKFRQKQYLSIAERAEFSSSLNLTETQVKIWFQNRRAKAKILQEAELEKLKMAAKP
Chain of HOXD13 (Homo sapiens, UniProt P35453 263-343, T313A) (P35453 263-343 T313A): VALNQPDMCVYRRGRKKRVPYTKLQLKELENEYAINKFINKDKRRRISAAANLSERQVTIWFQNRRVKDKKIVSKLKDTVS
Chain of MSX2 (Homo sapiens, UniProt P35548 130-214) (P35548 130-214): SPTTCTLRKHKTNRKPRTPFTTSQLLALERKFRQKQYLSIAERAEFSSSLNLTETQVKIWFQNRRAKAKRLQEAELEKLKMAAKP
Chain of MSX2 (Homo sapiens, UniProt P35548 130-214, F161Y) (P35548 130-214 F161Y): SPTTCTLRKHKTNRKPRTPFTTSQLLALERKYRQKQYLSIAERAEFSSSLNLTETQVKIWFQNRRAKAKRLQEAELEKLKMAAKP
Chain of HOXD13 (Homo sapiens, UniProt P35453 263-343, T313R) (P35453 263-343 T313R): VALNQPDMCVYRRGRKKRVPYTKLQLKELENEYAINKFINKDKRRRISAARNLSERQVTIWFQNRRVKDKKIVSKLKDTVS
Chain of HOXD13 (Homo sapiens, UniProt P35453 263-343) (P35453 263-343): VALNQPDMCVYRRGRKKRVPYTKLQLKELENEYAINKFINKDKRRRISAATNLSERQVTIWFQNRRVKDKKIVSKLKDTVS

CACTAATG
binding signal (VENTX [1]): 11.7 upbm affinity estimate (log intensity, higher = more binding, comparable within an allelic series) | binding signal (VENTX [2]): 12.3 upbm affinity estimate (log intensity, higher = more binding, comparable within an allelic series) | binding signal (VENTX [3]): 11.6 upbm affinity estimate (log intensity, higher = more binding, comparable within an allelic series) | binding signal (HOXA2 [4]): 12.1 upbm affinity estimate (log intensity, higher = more binding, comparable within an allelic series) | binding signal (HOXA2 [5]): 13.2 upbm affinity estimate (log intensity, higher = more binding, comparable within an allelic series) | binding signal (HOXA2 [6]): 10.9 upbm affinity estimate (log intensity, higher = more binding, comparable within an allelic series) | binding signal (HOXA2 [7]): 12.1 upbm affinity estimate (log intensity, higher = more binding, comparable within an allelic series)

CCTGGCTC
binding signal (VENTX [1]): 8.01 upbm affinity estimate (log intensity, higher = more binding, comparable within an allelic series) | binding signal (VENTX [2]): 8.1 upbm affinity estimate (log intensity, higher = more binding, comparable within an allelic series) | binding signal (VENTX [3]): 8.06 upbm affinity estimate (log intensity, higher = more binding, comparable within an allelic series) | binding signal (MSX2 [8]): 9.46 upbm affinity estimate (log intensity, higher = more binding, comparable within an allelic series) | binding signal (MSX2 [9]): 9.51 upbm affinity estimate (log intensity, higher = more binding, comparable within an allelic series) | binding signal (MSX2 [10]): 9.47 upbm affinity estimate (log intensity, higher = more binding, comparable within an allelic series)

CCCATTAG
binding signal (VENTX [1]): 12.1 upbm affinity estimate (log intensity, higher = more binding, comparable within an allelic series) | binding signal (VENTX [2]): 13 upbm affinity estimate (log intensity, higher = more binding, comparable within an allelic series) | binding signal (VENTX [3]): 11.9 upbm affinity estimate (log intensity, higher = more binding, comparable within an allelic series) | binding signal (VAX1 [11]): 12.6 upbm affinity estimate (log intensity, higher = more binding, comparable within an allelic series) | binding signal (VAX1 [12]): 12 upbm affinity estimate (log intensity, higher = more binding, comparable within an allelic series) | binding signal (VAX1 [13]): 12.3 upbm affinity estimate (log intensity, higher = more binding, comparable within an allelic series)

CCCGTCCG
binding signal (VENTX [1]): 7.93 upbm affinity estimate (log intensity, higher = more binding, comparable within an allelic series) | binding signal (VENTX [2]): 7.94 upbm affinity estimate (log intensity, higher = more binding, comparable within an allelic series) | binding signal (VENTX [3]): 7.87 upbm affinity estimate (log intensity, higher = more binding, comparable within an allelic series) | binding signal (ALX3 [14]): 7.62 upbm affinity estimate (log intensity, higher = more binding, comparable within an allelic series) | binding signal (ALX3 [15]): 7.58 upbm affinity estimate (log intensity, higher = more binding, comparable within an allelic series) | binding signal (ALX3 [16]): 7.67 upbm affinity estimate (log intensity, higher = more binding, comparable within an allelic series) | binding signal (ALX3 [17]): 7.65 upbm affinity estimate (log intensity, higher = more binding, comparable within an allelic series) | binding signal (ALX3 [18]): 7.6 upbm affinity estimate (log intensity, higher = more binding, comparable within an allelic series)

CGCCCGGA
binding signal (VENTX [1]): 7.98 upbm affinity estimate (log intensity, higher = more binding, comparable within an allelic series) | binding signal (VENTX [2]): 7.85 upbm affinity estimate (log intensity, higher = more binding, comparable within an allelic series) | binding signal (VENTX [3]): 8.06 upbm affinity estimate (log intensity, higher = more binding, comparable within an allelic series) | binding signal (HOXD13 [19]): 9.55 upbm affinity estimate (log intensity, higher = more binding, comparable within an allelic series) | binding signal (HOXD13 [20]): 9.51 upbm affinity estimate (log intensity, higher = more binding, comparable within an allelic series) | binding signal (HOXD13 [21]): 9.62 upbm affinity estimate (log intensity, higher = more binding, comparable within an allelic series)

AGCGTGCC
binding signal (VENTX [1]): 8.06 upbm affinity estimate (log intensity, higher = more binding, comparable within an allelic series) | binding signal (VENTX [2]): 7.96 upbm affinity estimate (log intensity, higher = more binding, comparable within an allelic series) | binding signal (VENTX [3]): 8.06 upbm affinity estimate (log intensity, higher = more binding, comparable within an allelic series) | binding signal (ALX3 [14]): 7.73 upbm affinity estimate (log intensity, higher = more binding, comparable within an allelic series) | binding signal (ALX3 [15]): 7.88 upbm affinity estimate (log intensity, higher = more binding, comparable within an allelic series) | binding signal (VAX1 [11]): 7.14 upbm affinity estimate (log intensity, higher = more binding, comparable within an allelic series) | binding signal (ALX3 [16]): 7.81 upbm affinity estimate (log intensity, higher = more binding, comparable within an allelic series) | binding signal (ALX3 [17]): 7.81 upbm affinity estimate (log intensity, higher = more binding, comparable within an allelic series) | binding signal (VAX1 [12]): 7.18 upbm affinity estimate (log intensity, higher = more binding, comparable within an allelic series) | binding signal (ALX3 [18]): 7.76 upbm affinity estimate (log intensity, higher = more binding, comparable within an allelic series) | binding signal (VAX1 [13]): 7.13 upbm affinity estimate (log intensity, higher = more binding, comparable within an allelic series)

AGGTCAGG
binding signal (VENTX [1]): 8.18 upbm affinity estimate (log intensity, higher = more binding, comparable within an allelic series) | binding signal (VENTX [2]): 8.14 upbm affinity estimate (log intensity, higher = more binding, comparable within an allelic series) | binding signal (VENTX [3]): 8.06 upbm affinity estimate (log intensity, higher = more binding, comparable within an allelic series)

GCGGCCCC
binding signal (VENTX [1]): 8.15 upbm affinity estimate (log intensity, higher = more binding, comparable within an allelic series) | binding signal (VENTX [2]): 8.27 upbm affinity estimate (log intensity, higher = more binding, comparable within an allelic series) | binding signal (VENTX [3]): 8.25 upbm affinity estimate (log intensity, higher = more binding, comparable within an allelic series) | binding signal (HOXA2 [4]): 6.96 upbm affinity estimate (log intensity, higher = more binding, comparable within an allelic series) | binding signal (HOXA2 [5]): 9.93 upbm affinity estimate (log intensity, higher = more binding, comparable within an allelic series) | binding signal (HOXA2 [6]): 10.3 upbm affinity estimate (log intensity, higher = more binding, comparable within an allelic series) | binding signal (HOXA2 [7]): 7.15 upbm affinity estimate (log intensity, higher = more binding, comparable within an allelic series)

CAGGGGGG
binding signal (VENTX [1]): 8.13 upbm affinity estimate (log intensity, higher = more binding, comparable within an allelic series) | binding signal (VENTX [2]): 8.11 upbm affinity estimate (log intensity, higher = more binding, comparable within an allelic series) | binding signal (VENTX [3]): 8.09 upbm affinity estimate (log intensity, higher = more binding, comparable within an allelic series) | binding signal (ALX3 [14]): 7.62 upbm affinity estimate (log intensity, higher = more binding, comparable within an allelic series) | binding signal (ALX3 [15]): 7.33 upbm affinity estimate (log intensity, higher = more binding, comparable within an allelic series) | binding signal (ALX3 [16]): 7.58 upbm affinity estimate (log intensity, higher = more binding, comparable within an allelic series) | binding signal (ALX3 [17]): 7.5 upbm affinity estimate (log intensity, higher = more binding, comparable within an allelic series) | binding signal (ALX3 [18]): 7.6 upbm affinity estimate (log intensity, higher = more binding, comparable within an allelic series)

CGCTAGGC
binding signal (VENTX [1]): 8.19 upbm affinity estimate (log intensity, higher = more binding, comparable within an allelic series) | binding signal (VENTX [2]): 8.31 upbm affinity estimate (log intensity, higher = more binding, comparable within an allelic series) | binding signal (VENTX [3]): 8.19 upbm affinity estimate (log intensity, higher = more binding, comparable within an allelic series)

CATTAGCG
binding signal (VENTX [1]): 11.8 upbm affinity estimate (log intensity, higher = more binding, comparable within an allelic series) | binding signal (VENTX [2]): 12.7 upbm affinity estimate (log intensity, higher = more binding, comparable within an allelic series) | binding signal (VENTX [3]): 11.6 upbm affinity estimate (log intensity, higher = more binding, comparable within an allelic series) | binding signal (HOXA2 [4]): 12.3 upbm affinity estimate (log intensity, higher = more binding, comparable within an allelic series) | binding signal (HOXA4): 11.4 upbm affinity estimate (log intensity, higher = more binding, comparable within an allelic series) | binding signal (HOXA2 [5]): 13.1 upbm affinity estimate (log intensity, higher = more binding, comparable within an allelic series) | binding signal (HOXA2 [6]): 10.7 upbm affinity estimate (log intensity, higher = more binding, comparable within an allelic series) | binding signal (HOXA2 [7]): 12.1 upbm affinity estimate (log intensity, higher = more binding, comparable within an allelic series)

AGTCTGCC
binding signal (VENTX [1]): 8.03 upbm affinity estimate (log intensity, higher = more binding, comparable within an allelic series) | binding signal (VENTX [2]): 8.12 upbm affinity estimate (log intensity, higher = more binding, comparable within an allelic series) | binding signal (VENTX [3]): 8.07 upbm affinity estimate (log intensity, higher = more binding, comparable within an allelic series) | binding signal (ALX1 [22]): 6.46 upbm affinity estimate (log intensity, higher = more binding, comparable within an allelic series) | binding signal (ALX1 [23]): 6.59 upbm affinity estimate (log intensity, higher = more binding, comparable within an allelic series) | binding signal (ALX1 [24]): 6.61 upbm affinity estimate (log intensity, higher = more binding, comparable within an allelic series)

GCCCCGGC
binding signal (VENTX [1]): 8.07 upbm affinity estimate (log intensity, higher = more binding, comparable within an allelic series) | binding signal (VENTX [2]): 7.98 upbm affinity estimate (log intensity, higher = more binding, comparable within an allelic series) | binding signal (VENTX [3]): 7.96 upbm affinity estimate (log intensity, higher = more binding, comparable within an allelic series) | binding signal (ALX1 [22]): 6.69 upbm affinity estimate (log intensity, higher = more binding, comparable within an allelic series) | binding signal (ALX1 [23]): 6.67 upbm affinity estimate (log intensity, higher = more binding, comparable within an allelic series) | binding signal (ALX1 [24]): 6.32 upbm affinity estimate (log intensity, higher = more binding, comparable within an allelic series)
